Source: PubChem BioAssay
C1s block: complement C1s protease inhibitors, primary screen, biochemical, 10-compound mixtures | Complement C1s subcomponent (Homo sapiens), P09871 | purified C1s, fluorogenic AMC substrate, pooled mixtures | mean inhibition % of two 10-compound mixtures (stronger effect = higher value), % at 5 µM (by protocol) | 62,000 compounds, 0.16% hits;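 active = inhibition above 20% in each of the two 10-compound mixture wells holding the compound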;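 note: 0% = enzyme wells lacking compound mixture and 100% = no-enzyme blank wells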
Htt clearance: clearance of mutant huntingtin inclusions, primary screen, imaging, HeLa Exon1htt(103Q)mCFP, confocal imaging; aggregate imaging; zero = plate's median compound well; inhibition, % at 1.5 µM; 47,000 compounds, 0.42% hits;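 active = inhibition of aggregate fluorescence above about 70%, also judged a hit by eye on the cell image, limit read from the data, passing the limit was not always enough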;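 note: cells exposed to compound for three days before fixation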
FXIIa inh mix: human factor XIIa inhibitors, primary screen, biochemical, pooled compound mixtures, fluorogenic substrate | purified FXIIa | inhibition, % at 5 µM | 62,000 compounds, 0.2% hits;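 note: 0% = enzyme without compound and 100% = no enzyme blank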
WNV protease inh: inhibitors of WNV NS2B-NS3 protease, primary screen, biochemical, fluorogenic substrate | fluorogenic substrate Ex360/Em465; stronger effect = lower value | z-score (test concentration not listed) | 65,000 compounds, 0.18% hits; in the data active = z-score below about -3
CatG inh: human cathepsin G inhibitors, primary screen, biochemical, pooled compound mixtures, AMC fluorescence; purified enzyme, AMC-tetrapeptide fluorescence; inhibition, % at 5 µM (by protocol); 62,000 compounds, 0.2% hits;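 active = inhibition above 20% in each of the two mixture wells holding the compound; inactive = inhibition of 20% or less in either well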;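 note: 0% = enzyme control without mixture and 100% = blank lacking enzyme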
Target sequence (P08311 21-244 limits assumed): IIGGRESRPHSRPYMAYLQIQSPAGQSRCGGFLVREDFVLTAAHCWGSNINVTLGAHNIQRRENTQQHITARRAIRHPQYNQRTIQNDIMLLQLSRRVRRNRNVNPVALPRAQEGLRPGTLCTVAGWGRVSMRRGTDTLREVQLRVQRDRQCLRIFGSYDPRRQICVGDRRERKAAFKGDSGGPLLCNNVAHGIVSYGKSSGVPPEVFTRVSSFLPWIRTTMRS
FXIa mix inh: FXIa protease inhibitors in compound pools, primary screen, biochemical, 10-compound mixtures; 62,000 compounds, 0.19% hits; Coagulation factor XI (Homo sapiens), P03951; inhibition, % at 5 µM; AID 680, 2007; purified FXIa, fluorogenic substrate, pooled mixtures;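 note: each value is inhibition by a whole ten-compound pool holding the compound; 0% = enzyme with no mixture and 100% = wells lacking enzyme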
The depositor's hits bear a star; · = not tested or not shown. This is a sample that favours compounds with a hit; in the whole collection about 0.75% have one here. Cut-off read from the data, not from the text of the source, unless noted: active = inhibition above about 20% (passing the limit was not always enough); inactive = the rest.

SMILES	C1s block	Htt clearance	FXIIa inh mix	WNV protease inh	CatG inh	FXIa mix inh
O=C(N1CCOCC1)N1CCN(C(=O)N2CCOCC2)CC1	·	42	·	·	·	·
CCOc1ccc(C(=O)CN2CCN(S(=O)(=O)c3ccc(OC)cc3)CC2)cc1	-1	-39	7	-0.31	4	-2
O=C(CCCC(=O)N1CCCc2ccccc21)N1CCCc2ccccc21	15	-43	1	2.1	10	0
Cc1cccc(NC(=O)Cc2noc3ccccc23)c1	·	84*	·	·	·	·
CC1(C)Oc2ccc3ccc(=O)oc3c2/C(=C/N)C1=O	0	·	-5	1.3	-2	4
CCOc1ccc(C2c3c(oc4ccccc4c3=O)C(=O)N2c2ccccn2)cc1OC (configuration not stated)	-2	·	-19	-0.54	7	7
O=C(Nc1ccccc1)N1CCCc2ccccc21	·	83*	·	·	·	·
O=C(CSc1nnc(-c2ccccc2)n1Cc1ccco1)Nc1ccc(S(=O)(=O)N2CCCC2)cc1	·	84*	·	·	·	·
CCCN1C(=O)C(O)(C2CC(=O)CC(C)(C)O2)c2ccccc21 (configuration not stated)	1	·	22*	-1.6	8	1
CCOc1ccc(S(=O)(=O)n2nnc3ccccc32)cc1C	-40	74*	-3	0.36	-4	-8
CCc1nnc(NC(=O)CSc2nnc(-c3ccc(O)cc3)n2-c2ccccc2)s1	-67	·	10	1.5	-19	-9
CC(C)(C)C(=O)NC1CCN(C(=O)N2CCCC2)CC1	2	99*	7	-0.11	1	6
O=C(NCc1ccco1)C(c1cccs1)N(Cc1ccccc1)C(=O)Cn1nnc2ccccc21 (configuration not stated)	-6	·	-21	-0.96	9	15
CC1CCCC(C)N1c1nnc(NC(=O)c2cc(-c3ccc(Br)cc3)on2)s1 (configuration not stated)	·	-10	·	·	·	·
CCSc1nnc(NC(=O)NCC(F)(F)F)s1	·	·	·	-7.8*	·	·
CCN(CC)C(=O)Cn1cnc2sc(C(=O)Nc3cc(OC)c(OC)c(OC)c3)c(C)c2c1=O	·	54	·	·	·	·
COc1cc(OC)nc(NC(=O)NS(=O)(=O)c2ccc(OC(F)(F)F)cc2)n1	13	58	22	0.06	7	5
Cc1nc(CCNC(=O)COc2ccccc2)cs1	-2	74*	4	-0.14	7	5
O=C(Cn1nnc(-c2ccccc2-n2cnnn2)n1)N1CCCCC1	13	-31	16	-0.71	11	7
O=C(Oc1ccccc1)c1ccc(COC(=O)c2cnccn2)cc1	-7	·	6	-0.99	43	4
CC1CC(C)CN(Cc2nc3c(c(=O)n(C)c(=O)n3C)n2Cc2ccccc2Cl)C1 (configuration not stated)	-19	·	8	-0.4	-14	-7
CCCCNC(=S)Nc1ccccc1F	·	-14	·	·	·	·
CCOC(=O)Cc1csc(-n2sc3ccccc3c2=O)n1	-8	·	31*	0.28	10	-1
Cc1sc2nc3n(c(=O)c2c1C)NC(=O)CC3	19	·	2	0.42	8	5
Cc1ccc(C)c(N2CCN(C(=O)c3cc4ccccc4oc3=O)CC2)c1	16	·	12	0.49	9	6
O=C(NCc1ccco1)C(c1ccco1)N(Cc1cccs1)C(=O)Cn1nnc2ccccc21 (configuration not stated)	·	83*	·	·	·	·
CCn1c(=S)[nH]c2nc3c(cc2c1=O)CCCC3	·	71*	·	·	·	·
Cc1ccc(-c2c3c(=O)n(C)c(=O)n(C)c3c3c(C)cc(C)nn23)cc1	2	·	4	0.72	1	8
CN(C)c1oc(-c2ccc(OCc3ccccc3)cc2)nc1C#N	14	6	6	-0.21	8	23*
